Results as given in PubChem BioAssay (NCATS).
Inconclusive results are not listed. The source made the active and inactive calls. Calls come from the whole dose curve; as a rule, active = well fitted curve in the direction sought with a large enough effect; inconclusive = small, poorly fitted or top-dose-only effect, or another doubt; inactive = no such curve, though single readings can be large; an effect the other way counts as inactive or inconclusive.

Legend:
[1] = qHTS assay for measurement of the activity of small molecule inhibitors on Zika virus induced Caspase-3 activity in human iPSC derived neural progenitor cells (hNPCs) (AID 1224857); note: nearly all actives have a fitted effect of over 65% in size
Procedure, shortened: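 After overnight (16–20 h) culture at 350 cells/well, hNPCs get compound, then ZIKV 2 FFU/cell one hour later. Six hours on, Caspase-Glo 3/7 is added and luminescence measured.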

[2] = qHTS assay for measurement of the activity of small molecule inhibitors on Zika virus induced Caspase-3 activity in human astrocytoma cells (AID 1224859)
Procedure, shortened: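 Inhibition of Zika-induced caspase-3/7 activity: SNB-19 cells, 1 h compound pretreatment, ZIKV 2 FFU/cell for 6 h at 37 C, Caspase-Glo luminescence read-out.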

[3] = NS1 protein of Zika virus - qHTS assay to identify small molecule inhibitors in human HEK 293 cells (AID 1347053); note: series mostly up to about 46 µM; nearly all actives have a fitted effect of over 55% in size
Procedure, shortened: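 Compound-treated (1 h pre-infection) HEK 293 cells infected with ZIKV MR766, MOI = 0.5; after 24 h at 37 C, NS1 read by TR-FRET; data normalized to uninfected and infected controls.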

[4] = qHTS of pediatric cancer cell lines to identify multiple opportunities for drug repurposing: Primary screen for TC32 cells (AID 1347089); note: nearly all actives have a fitted effect of over 60% in size
Procedure, shortened: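 A viability screen of TC32 cells was run over 48 h, with primary MIPE doses spanning 0.78 nM–46 µM and NPC doses 0.59 nM–46 µM. ATP luminescence (CellTiter-Glo) served as the read-out.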

[5] = qHTS of pediatric cancer cell lines to identify multiple opportunities for drug repurposing: Primary screen for DAOY cells (AID 1347090); note: series mostly up to about 46 µM; nearly all actives have a fitted effect of over 55% in size
Procedure, shortened: (§1)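 Viability measured as metabolically active cells via CellTiter-Glo luminescence following 48 hours of compound exposure, 11-point dilutions in confirmatory testing. 500-1,000 cells/well plated 5 hours before dosing; controls were DMSO and 2.3 µM bortezomib.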

[6] = qHTS of pediatric cancer cell lines to identify multiple opportunities for drug repurposing: Primary screen for SJ-GBM2 cells (AID 1347091)
Procedure, shortened: as §1

[7] = qHTS of pediatric cancer cell lines to identify multiple opportunities for drug repurposing: Primary screen for A673 cells (AID 1347092); note: nearly all actives have a fitted effect of over 45% in size
Procedure, shortened: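 Titration-based qHTS on A673 cells: MIPE compounds spanned 11 points (0.78 nM to 46 µM final), NPC compounds 8 points (0.59 nM to 46 µM final). Viability after 48 h was measured by ATP luminescence.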

Measured: Potency

Nc1ccc(C(=O)OCC(O)CO)cc1 (stereo not drawn)
inactive: [1] | [2] | [3] | [4] | [5] | [6] | [7]

Brc1ccccc1-c1ccccc1
inactive: [1] | [2] | [3] | [4] | [5] | [6] | [7]

Oc1cccc2[nH]ccc12
inactive: [1] | [2] | [3] | [4] | [5] | [6] | [7]

COC(=O)c1ccc(NC(C)=O)cc1OC
inactive: [1] | [2] | [3] | [4] | [5] | [6] | [7]

CC(=O)c1cc2ccccc2s1
inactive: [1] | [2] | [3] | [4] | [5] | [6] | [7]

COc1cc(OC)nc(O[C@H](C(=O)O)C(OC)(c2ccccc2)c2ccccc2)n1
inactive: [1] | [2] | [3] | [4] | [5] | [6] | [7]

OC(CCCN1CCCCC1)(c1ccccc1)c1ccccc1
inactive: [1] | [2] | [3] | [4] | [5] | [6] | [7]

CCCCCCCC(=O)[O-].CCCCCCCC(=O)[O-].[Zn+2]
inactive: [1] | [2] | [3] | [4] | [5] | [6] | [7]

COc1ccc2c(c1)CCCC2=O
inactive: [1] | [2] | [3] | [4] | [5] | [6] | [7]

CCN(CC)C(=O)C1CN2CCc3cc(OC)c(OC)cc3C2CC1OC(C)=O (stereo not drawn)
inactive: [1] | [2] | [3] | [4] | [5] | [6] | [7]

C/C(=C1\CCOC(=O)S1)N(C=O)Cc1cnc(C)nc1N
inactive: [1] | [2] | [3] | [4] | [5] | [6] | [7]

CCN(CC)CC(=O)OCC(=O)[C@@]1(O)CC[C@H]2[C@@H]3CCC4=CC(=O)CC[C@]4(C)[C@H]3[C@@H](O)C[C@@]21C
inactive: [1] | [2] | [3] | [4] | [5] | [6] | [7]

CNC(=O)c1cnn(-c2nc(N)c3ncn([C@@H]4O[C@H](CO)[C@@H](O)[C@H]4O)c3n2)c1
inactive: [1] | [2] | [3] | [4] | [5] | [6] | [7]

C[C@H]1NCc2cc(-c3ccc4c(=O)c(C(=O)O)cn(C5CC5)c4c3OC(F)F)ccc21
inactive: [1] | [2] | [3] | [4] | [5] | [6] | [7]

Cc1nc(C2CCCCC2)c(-c2ccc(S(N)(=O)=O)c(F)c2)o1
inactive: [1] | [2] | [3] | [4] | [5] | [6] | [7]

CCCCOC(=O)CCCCCCCCC(=O)OCCCC
inactive: [1] | [2] | [3] | [4] | [5] | [6] | [7]

CCCCOCCOC(=O)c1cccnc1
inactive: [1] | [2] | [3] | [4] | [5] | [6] | [7]

CCOC(=O)C(O)c1ccccc1 (stereo not drawn)
inactive: [1] | [2] | [3] | [4] | [5] | [6] | [7]

COc1ccc(/C(C)=C/C(=O)O)c(OC)c1
inactive: [1] | [2] | [3] | [4] | [6] | [7]

CCC(=O)O[C@]1(C(=O)COC)[C@@H](C)C[C@H]2[C@@H]3CCC4=CC(=O)C=C[C@]4(C)C3(F)[C@@H](O)C[C@@]21C (stereo partly drawn)
inactive: [1] | [2] | [3] | [4] | [6] | [7]

Nc1ncnc2nc[nH]c12
inactive: [1] | [2] | [3] | [4] | [5] | [7]

Cc1cccc(C)c1NC(=O)c1ccc(N)cc1
inactive: [1] | [2] | [3] | [4] | [5] | [7]

O=C(O)Cn1cnnn1
inactive: [1] | [2] | [3] | [4] | [6] | [7]

CCN1CCN(c2cc(-c3ccc(F)cc3)c3c(n2)CCCCCC3)CC1
inactive: [1] | [2] | [3] | [4] | [5] | [7]

Oc1ccccc1-c1nnco1
inactive: [1] | [2] | [3] | [4] | [6] | [7]
